Results taken from article PMC7862700, “An all-to-all approach to the identification of sequence-specific readers for epigenetic DNA modifications on cytosine”.

Experiments:
Assay in all cases: DAPPL (digital affinity profiling via proximity ligation, sequencing); 10 mM Tris-HCl pH 7.5, 50 mM NaCl, 1 mM DTT, 4% glycerol, room temperature, 30 min; GST-TFs on glutathione beads, 16-mer random dsDNA library, 0.1% formaldehyde crosslink after washing; high values mean tight binding
FEV = biological target: T1, FEV (Homo sapiens, UniProt Q99581 1-238); conditions: protein: recombinant; tags: N-terminal GST; dsDNA, one strand shown
T1 sequence: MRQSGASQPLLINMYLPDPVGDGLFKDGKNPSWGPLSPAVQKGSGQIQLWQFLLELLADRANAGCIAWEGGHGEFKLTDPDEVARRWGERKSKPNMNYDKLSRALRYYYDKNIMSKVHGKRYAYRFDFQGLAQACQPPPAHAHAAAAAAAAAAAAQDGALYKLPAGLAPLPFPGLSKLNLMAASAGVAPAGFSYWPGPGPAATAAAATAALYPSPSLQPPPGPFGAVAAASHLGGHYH
How it was run: (§1)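 Pools of DNA-barcoded human transcription factors, expressed in yeast as GST fusions on glutathione beads and combined with a tag-only sample, were incubated with 200 nmole of a 16-mer random double-stranded DNA library. Incubation took 30 min at room temperature in Tris/NaCl/DTT/glycerol buffer and was followed by washing, 0.1% formaldehyde crosslinking, proximity ligation (BsaI/T4 ligase, 1 h, 37 °C), PCR amplification and sequencing on an Illumina NextSeq500. Binding signal is the ratio of a hexamer's read frequency for a factor to its frequency for the tag-only sample.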

ETV5 = ETV5 (Homo sapiens, UniProt P41161 1-510); conditions: protein: recombinant; tags: N-terminal GST; dsDNA, one strand shown
Chain of ETV5 (P41161 whole entry): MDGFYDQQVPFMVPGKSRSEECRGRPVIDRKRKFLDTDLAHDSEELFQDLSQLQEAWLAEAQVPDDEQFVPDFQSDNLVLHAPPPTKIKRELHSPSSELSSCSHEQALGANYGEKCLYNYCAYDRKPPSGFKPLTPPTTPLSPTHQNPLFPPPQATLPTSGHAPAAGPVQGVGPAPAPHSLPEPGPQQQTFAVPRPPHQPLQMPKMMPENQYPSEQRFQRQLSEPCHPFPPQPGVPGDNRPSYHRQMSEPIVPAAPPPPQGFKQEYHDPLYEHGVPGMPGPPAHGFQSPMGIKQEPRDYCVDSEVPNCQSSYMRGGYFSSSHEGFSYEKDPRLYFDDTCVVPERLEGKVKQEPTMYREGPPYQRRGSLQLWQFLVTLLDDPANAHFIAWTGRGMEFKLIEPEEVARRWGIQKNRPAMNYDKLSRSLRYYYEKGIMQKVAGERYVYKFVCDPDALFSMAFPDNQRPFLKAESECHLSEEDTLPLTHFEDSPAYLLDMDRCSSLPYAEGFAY
How it was run: as §1

HSF1 = HSF1 (Homo sapiens, UniProt Q00613 1-529); conditions: protein: recombinant; tags: N-terminal GST; chain copies: 3; dsDNA, one strand shown
Chain of HSF1 (Q00613 whole entry): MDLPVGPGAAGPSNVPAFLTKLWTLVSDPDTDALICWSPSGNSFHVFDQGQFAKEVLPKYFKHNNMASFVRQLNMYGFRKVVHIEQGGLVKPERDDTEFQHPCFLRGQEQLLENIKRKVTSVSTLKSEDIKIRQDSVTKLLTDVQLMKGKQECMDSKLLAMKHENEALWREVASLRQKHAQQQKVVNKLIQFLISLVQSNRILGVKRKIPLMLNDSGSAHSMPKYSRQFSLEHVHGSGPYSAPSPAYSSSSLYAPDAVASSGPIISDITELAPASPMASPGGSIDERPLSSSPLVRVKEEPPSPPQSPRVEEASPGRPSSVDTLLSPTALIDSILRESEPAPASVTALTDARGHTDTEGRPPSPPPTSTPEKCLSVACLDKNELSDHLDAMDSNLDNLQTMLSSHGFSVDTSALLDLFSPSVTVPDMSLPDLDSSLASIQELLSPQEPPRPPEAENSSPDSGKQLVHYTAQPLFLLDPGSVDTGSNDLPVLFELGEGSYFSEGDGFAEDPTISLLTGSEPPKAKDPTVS
How it was run: as §1

SPIC = biological target: T2, SPIC (Homo sapiens, UniProt Q8N5J4 1-248); conditions: protein: recombinant; tags: N-terminal GST; dsDNA, one strand shown
T2 sequence: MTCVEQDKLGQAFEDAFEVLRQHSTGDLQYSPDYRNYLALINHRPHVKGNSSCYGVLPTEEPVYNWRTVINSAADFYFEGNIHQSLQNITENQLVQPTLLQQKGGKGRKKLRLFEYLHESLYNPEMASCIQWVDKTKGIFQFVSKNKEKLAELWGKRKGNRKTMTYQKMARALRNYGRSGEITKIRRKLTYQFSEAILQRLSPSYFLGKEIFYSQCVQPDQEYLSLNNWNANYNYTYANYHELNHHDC
How it was run: as §1

ELF4 = ELF4 (Homo sapiens, UniProt Q99607 1-663); conditions: protein: recombinant; tags: N-terminal GST; dsDNA, one strand shown
Chain of ELF4 (Q99607 whole entry): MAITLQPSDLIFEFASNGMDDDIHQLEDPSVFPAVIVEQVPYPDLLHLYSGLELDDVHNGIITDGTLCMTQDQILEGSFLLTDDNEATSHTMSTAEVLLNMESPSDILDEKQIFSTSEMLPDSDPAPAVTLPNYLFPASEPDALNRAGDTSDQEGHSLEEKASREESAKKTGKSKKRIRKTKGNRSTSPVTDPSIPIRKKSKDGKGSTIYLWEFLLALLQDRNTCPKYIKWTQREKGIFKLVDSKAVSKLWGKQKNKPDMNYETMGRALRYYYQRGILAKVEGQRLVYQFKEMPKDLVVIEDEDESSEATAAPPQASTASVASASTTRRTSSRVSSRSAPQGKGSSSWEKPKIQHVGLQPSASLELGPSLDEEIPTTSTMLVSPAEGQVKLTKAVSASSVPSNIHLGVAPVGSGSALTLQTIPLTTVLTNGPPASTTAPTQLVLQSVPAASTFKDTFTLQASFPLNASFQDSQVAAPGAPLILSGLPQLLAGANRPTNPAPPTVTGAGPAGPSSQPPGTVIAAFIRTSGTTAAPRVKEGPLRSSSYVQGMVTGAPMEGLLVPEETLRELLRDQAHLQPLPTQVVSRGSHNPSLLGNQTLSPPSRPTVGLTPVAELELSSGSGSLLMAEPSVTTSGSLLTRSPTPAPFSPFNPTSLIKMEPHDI
How it was run: as §1

ELK4 = biological target: T3, ELK4 (Homo sapiens, UniProt P28324-2 1-405); conditions: protein: recombinant; tags: N-terminal GST; dsDNA, one strand shown
T3 sequence: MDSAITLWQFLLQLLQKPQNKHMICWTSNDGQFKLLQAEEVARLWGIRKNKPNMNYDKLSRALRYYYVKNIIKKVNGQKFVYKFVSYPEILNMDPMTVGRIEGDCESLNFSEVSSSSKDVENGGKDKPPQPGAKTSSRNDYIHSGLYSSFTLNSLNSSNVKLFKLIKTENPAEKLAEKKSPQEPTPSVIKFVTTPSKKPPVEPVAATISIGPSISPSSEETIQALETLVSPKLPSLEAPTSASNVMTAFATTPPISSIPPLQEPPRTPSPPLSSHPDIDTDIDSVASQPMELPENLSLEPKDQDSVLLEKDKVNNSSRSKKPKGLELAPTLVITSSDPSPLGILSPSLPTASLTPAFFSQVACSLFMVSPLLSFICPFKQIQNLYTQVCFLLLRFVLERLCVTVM
How it was run: as §1

ETV2 = biological target: T4, ETV2 (Homo sapiens, UniProt O00321 1-342); conditions: protein: recombinant; tags: N-terminal GST; dsDNA, one strand shown
T4 sequence: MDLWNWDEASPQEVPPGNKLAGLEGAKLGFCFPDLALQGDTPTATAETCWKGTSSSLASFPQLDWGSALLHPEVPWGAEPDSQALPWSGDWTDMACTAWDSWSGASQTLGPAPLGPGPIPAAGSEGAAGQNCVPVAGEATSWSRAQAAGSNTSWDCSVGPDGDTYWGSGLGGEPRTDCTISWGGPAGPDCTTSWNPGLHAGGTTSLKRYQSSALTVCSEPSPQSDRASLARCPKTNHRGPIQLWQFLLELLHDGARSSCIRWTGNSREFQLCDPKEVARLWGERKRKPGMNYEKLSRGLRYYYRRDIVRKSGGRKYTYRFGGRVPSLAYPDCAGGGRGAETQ
How it was run: as §1

ELF3 = biological target: T5, ELF3 (Homo sapiens, UniProt P78545 1-371); conditions: protein: recombinant; tags: N-terminal GST; dsDNA, one strand shown
T5 sequence: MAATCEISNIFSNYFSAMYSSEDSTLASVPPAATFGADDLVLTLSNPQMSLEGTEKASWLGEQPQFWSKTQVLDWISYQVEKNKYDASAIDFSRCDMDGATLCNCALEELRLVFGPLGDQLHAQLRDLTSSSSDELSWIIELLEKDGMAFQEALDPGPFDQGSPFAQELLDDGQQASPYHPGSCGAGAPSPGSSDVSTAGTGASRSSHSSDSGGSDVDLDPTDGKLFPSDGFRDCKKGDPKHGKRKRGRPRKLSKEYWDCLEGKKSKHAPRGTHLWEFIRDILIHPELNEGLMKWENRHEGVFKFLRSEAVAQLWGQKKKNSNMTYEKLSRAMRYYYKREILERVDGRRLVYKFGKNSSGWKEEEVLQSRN
How it was run: as §1

CRX = CRX (Homo sapiens, UniProt O43186 1-299); conditions: protein: recombinant; tags: N-terminal GST; dsDNA, one strand shown
Chain of CRX (O43186 whole entry): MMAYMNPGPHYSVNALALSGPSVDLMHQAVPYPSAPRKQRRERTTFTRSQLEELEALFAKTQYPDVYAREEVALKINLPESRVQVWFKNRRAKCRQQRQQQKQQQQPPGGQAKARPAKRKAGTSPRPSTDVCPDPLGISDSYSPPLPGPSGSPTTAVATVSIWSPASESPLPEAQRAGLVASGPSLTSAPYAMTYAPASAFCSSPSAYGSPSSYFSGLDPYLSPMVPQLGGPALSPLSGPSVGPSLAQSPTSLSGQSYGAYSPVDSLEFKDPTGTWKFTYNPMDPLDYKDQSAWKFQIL
How it was run: as §1

ETV1 = ETV1 (Homo sapiens, UniProt P50549 1-477); conditions: protein: recombinant; tags: N-terminal GST; dsDNA, one strand shown
Chain of ETV1 (P50549 whole entry): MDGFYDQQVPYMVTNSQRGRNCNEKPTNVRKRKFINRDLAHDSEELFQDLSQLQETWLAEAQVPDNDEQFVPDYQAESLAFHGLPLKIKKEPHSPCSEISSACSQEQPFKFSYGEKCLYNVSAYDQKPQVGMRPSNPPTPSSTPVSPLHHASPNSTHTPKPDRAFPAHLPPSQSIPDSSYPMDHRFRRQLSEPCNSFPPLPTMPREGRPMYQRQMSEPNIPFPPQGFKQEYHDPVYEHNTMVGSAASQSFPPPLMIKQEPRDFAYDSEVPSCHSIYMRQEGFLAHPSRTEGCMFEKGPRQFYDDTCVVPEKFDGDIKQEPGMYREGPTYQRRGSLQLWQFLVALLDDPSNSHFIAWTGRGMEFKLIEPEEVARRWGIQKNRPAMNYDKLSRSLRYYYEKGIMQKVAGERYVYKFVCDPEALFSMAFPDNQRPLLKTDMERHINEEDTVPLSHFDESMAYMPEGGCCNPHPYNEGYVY
How it was run: as §1

| Sequence | binding signal (FEV) | binding signal (ETV5) | binding signal (HSF1) | binding signal (SPIC) | binding signal (ELF4) | binding signal (ELK4) | binding signal (ETV2) | binding signal (ELF3) | binding signal (CRX) | binding signal (ETV1) |
| --- | --- | --- | --- | --- | --- | --- | --- | --- | --- | --- |
| TTCCGA | 1.81 fold enrichment (6-mer frequency, TF over GST control) | 1.57 fold enrichment (6-mer frequency, TF over GST control) | 1.35 fold enrichment (6-mer frequency, TF over GST control) | 1.61 fold enrichment (6-mer frequency, TF over GST control) | 1.44 fold enrichment (6-mer frequency, TF over GST control) | 1.46 fold enrichment (6-mer frequency, TF over GST control) | 1.7 fold enrichment (6-mer frequency, TF over GST control) | 1.5 fold enrichment (6-mer frequency, TF over GST control) | 1.19 fold enrichment (6-mer frequency, TF over GST control) | 1.63 fold enrichment (6-mer frequency, TF over GST control) |
| TTCCAT | 1.18 fold enrichment (6-mer frequency, TF over GST control) | 1.36 fold enrichment (6-mer frequency, TF over GST control) | 1.74 fold enrichment (6-mer frequency, TF over GST control) | 1.19 fold enrichment (6-mer frequency, TF over GST control) | 1.27 fold enrichment (6-mer frequency, TF over GST control) | 1.42 fold enrichment (6-mer frequency, TF over GST control) | 1.23 fold enrichment (6-mer frequency, TF over GST control) | 1.2 fold enrichment (6-mer frequency, TF over GST control) | 1.43 fold enrichment (6-mer frequency, TF over GST control) | 1.25 fold enrichment (6-mer frequency, TF over GST control) |
| TTACCC | 1.36 fold enrichment (6-mer frequency, TF over GST control) | 1.36 fold enrichment (6-mer frequency, TF over GST control) | 1.43 fold enrichment (6-mer frequency, TF over GST control) | 1.4 fold enrichment (6-mer frequency, TF over GST control) | 1.48 fold enrichment (6-mer frequency, TF over GST control) | 1.38 fold enrichment (6-mer frequency, TF over GST control) | 1.56 fold enrichment (6-mer frequency, TF over GST control) | 1.14 fold enrichment (6-mer frequency, TF over GST control) | 1.95 fold enrichment (6-mer frequency, TF over GST control) | 1.35 fold enrichment (6-mer frequency, TF over GST control) |
| TCACTC | 1.23 fold enrichment (6-mer frequency, TF over GST control) | 1.19 fold enrichment (6-mer frequency, TF over GST control) | 1.11 fold enrichment (6-mer frequency, TF over GST control) | 1.3 fold enrichment (6-mer frequency, TF over GST control) | 1.24 fold enrichment (6-mer frequency, TF over GST control) | 1.34 fold enrichment (6-mer frequency, TF over GST control) | 1.35 fold enrichment (6-mer frequency, TF over GST control) | 1.26 fold enrichment (6-mer frequency, TF over GST control) | 1.05 fold enrichment (6-mer frequency, TF over GST control) | 1.18 fold enrichment (6-mer frequency, TF over GST control) |
